In the first test the target is SLC9A10. As to the kind of experiment: pooled miR-30 sensor sort-seq; sequence = guide strand. The conditions noted are these: shRNA.
TAACATTTCTTTCTTCTTGAAT had a sensor-assay potency score (higher = more potent) of -0.801.

TAGTCTGTGTCAATTATCGGAA registered a sensor-assay potency score (higher = more potent) of -0.585.

Sequence TTCGTAACAGACAATCTTCTAC came in with a sensor-assay potency score (higher = more potent) of 0.0134.

With TTAAGCAGTTTATCTCTCCTAT, the sensor-assay potency score (higher = more potent) was -0.373.

For TTTTTCGTAACAGACAATCTTC, the sensor-assay potency score (higher = more potent) was -0.245.

In turn, TAGTCTTTGGTCAAAATCCATA gave a sensor-assay potency score (higher = more potent) of -1.27.

In turn, TTTATGTTTAGGAACAAACTTT gave a sensor-assay potency score (higher = more potent) of -0.563.

Sequence TATATGAACAAATTCCACCCAC displayed a sensor-assay potency score (higher = more potent) of -0.00398.

The next test has as its target SLC9A5. Described as above. Conditions: shRNA.
Take TATCACAGCAGCTGTGTCCTGA: the sensor-assay potency score (higher = more potent) is 0.318.

For TCTGTCTCTGAACTGTCGCTCT, the sensor-assay potency score (higher = more potent) stood at 0.00832.

The sequence TAGAGCGTGGATCAGAAGGTAG gave a sensor-assay potency score (higher = more potent) of -0.999.

As for TTAAGCAACAGGCCTGAACTGA, the sensor-assay potency score (higher = more potent) is -1.07.

In turn, TTGAACTGGATGCACCAGTGGG came in with a sensor-assay potency score (higher = more potent) of -0.899.

As to TTCTGCTGGAAGACCTCCTTGT, the sensor-assay potency score (higher = more potent) was found to be 0.342.

As to TTCTCTGTCTCTGAACTGTCGC, the sensor-assay potency score (higher = more potent) is -0.349.

The sequence AAGTTGTCAAAGAACAGCCTGC yielded a sensor-assay potency score (higher = more potent) of -0.191.

For TACAAGTCCAGCCTGCTGCAAG, the sensor-assay potency score (higher = more potent) was -0.602.

AAGGTCTAGACTTAGACCCAGA registered a sensor-assay potency score (higher = more potent) of -1.07.

TTACTTTCCGAGACAGGTGAAA displayed a sensor-assay potency score (higher = more potent) of -0.787.

In turn, TTGTCAAAGAACAGCCTGCTAG registered a sensor-assay potency score (higher = more potent) of -0.67.

A further test has as its target SLC9A7. The description is as above. Conditions: shRNA.
TTCATTCTGGTCCTCTTCGGAG returned a sensor-assay potency score (higher = more potent) of -1.15.

On to TATTCGAAGAACTTTCCGCTGA, for which the sensor-assay potency score (higher = more potent) was found to be 0.32.

In the case of TTTATCTGAGAGCTGTCCCATA, the sensor-assay potency score (higher = more potent) was -0.106.

Turning to TAAGACTTGAAAGCTGTCGTTG, the sensor-assay potency score (higher = more potent) was 0.00174.

TTGGTTATCGTACACCTGGGGA came in with a sensor-assay potency score (higher = more potent) of -0.959.

Turning to TCTTCTTTAAGCTGTATCCAGC, the sensor-assay potency score (higher = more potent) was -0.509.

In turn, TACAACACCTGTAAATCCGCAG yielded a sensor-assay potency score (higher = more potent) of -0.278.

TTTGGTAAACTTAGTCACGTTG returned a sensor-assay potency score (higher = more potent) of -0.343.

Sequence TAATGAAGCATGAAACAGCAGT yielded a sensor-assay potency score (higher = more potent) of -0.713.

Take TTGAAAGCTGTCGTTGTTGGGT: the sensor-assay potency score (higher = more potent) is -0.0314.

With TCGACTTCTTGATTCCACCGAC, the sensor-assay potency score (higher = more potent) worked out at 0.212.

The sequence TTAAGCTGTATCCAGCATGAAA gave a sensor-assay potency score (higher = more potent) of -1.54.

The target of the next test is SLCO4C1. The test is described as above. Conditions: shRNA.
In the case of TTATTTAAAAAGTATCACCTTA, the sensor-assay potency score (higher = more potent) was found to be 0.0246.

Regarding TAACTTTACAAGTAACACTTAT, the sensor-assay potency score (higher = more potent) was -0.974.

Regarding TTTGTAAATATGATTGTCCATA, the sensor-assay potency score (higher = more potent) is -1.19.

Turning to TTAACTACAATACCTTGCGTGA, the sensor-assay potency score (higher = more potent) was -0.96.

With TATATGATTCAGATACACCAGC, the sensor-assay potency score (higher = more potent) was -0.633.

As for TAATATTCAAGTATGCTGCTTC, the sensor-assay potency score (higher = more potent) was 0.868.

As for TTGAACTTCAATACTTTTCCTA, the sensor-assay potency score (higher = more potent) stood at 0.743.

TTGTCTGTGATTAACACACCTT registered a sensor-assay potency score (higher = more potent) of -0.412.

The record behind these values is the OligoGym collection.
Further: reference of the scale not given here.
